Source: ChEMBL document CHEMBL3988442, “University of Dundee, Small-Polar-MMV Screening Library” (2021)

Tests used:
[1] = target: T1, Aspartate--tRNA(Asp/Asn) ligase (Mycobacterium tuberculosis (strain ATCC 25618 / H37Rv)) (UniProt P9WFW3); experiment: Assay for Asp RNA synthetase-1 from Mycobacterium tuberculosis; type: functional; design: scale not given: direction of the effect not stated beside the values; details: 30 µM; note: in the data most compounds retested in dose-response had high values
T1 sequence (whole entry): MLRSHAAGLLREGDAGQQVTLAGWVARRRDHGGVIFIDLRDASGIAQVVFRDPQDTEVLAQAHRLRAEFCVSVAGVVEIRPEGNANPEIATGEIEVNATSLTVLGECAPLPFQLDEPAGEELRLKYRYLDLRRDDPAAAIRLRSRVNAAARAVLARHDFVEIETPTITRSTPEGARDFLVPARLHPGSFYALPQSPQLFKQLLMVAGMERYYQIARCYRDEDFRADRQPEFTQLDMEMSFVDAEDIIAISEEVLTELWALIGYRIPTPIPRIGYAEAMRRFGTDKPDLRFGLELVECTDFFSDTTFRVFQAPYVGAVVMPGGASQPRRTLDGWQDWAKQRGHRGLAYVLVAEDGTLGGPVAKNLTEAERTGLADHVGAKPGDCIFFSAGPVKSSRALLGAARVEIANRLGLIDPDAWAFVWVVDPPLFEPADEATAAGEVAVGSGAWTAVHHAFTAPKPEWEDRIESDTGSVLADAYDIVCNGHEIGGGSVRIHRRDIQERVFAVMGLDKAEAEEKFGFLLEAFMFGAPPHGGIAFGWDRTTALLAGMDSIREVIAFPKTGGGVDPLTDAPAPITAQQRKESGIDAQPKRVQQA

[2] = target: Shiga toxin 2 (Escherichia coli O157:H7) (UniProt P09385+P09386); experiment: E. coli 0.157:H7 Shiga Toxin SOP - stx2 screening assay; type: functional; design: scale not given: direction of the effect not stated beside the values; details: 30 µM

SMILES	Percent Effect [1]	Percent Effect [2]
CCc1nc(CN(C)C2CCN(CCS(C)(=O)=O)C2)no1 (stereo unspecified)	3.04%	-32.8%
Cc1cccc(-c2ccc(C(=O)NCC(C)(C)C(N)=O)c(=O)[nH]2)c1	7.72%	-21.6%
Cc1n[nH]c(C2CN(C(=O)c3cc(Cl)c[nH]3)CCO2)n1 (stereo unspecified)	2.37%	-2.92%
CCc1nc2n(n1)CC(NCc1ccnc(-c3ccccc3)n1)CC2 (stereo unspecified)	-7.45%	5.5%
CN1CCCC1CNC(=O)c1nnn(-c2ccc(F)cc2)c1C1CC1 (stereo unspecified)	3.7%	-26%
CC(C)c1nc2c(n1C)CCN(Cc1nc(-c3ccsc3)no1)C2	-3.99%	-3.44%
CN(C)S(=O)(=O)c1ccc(CN2CCCC2c2ccccc2)o1 (stereo unspecified)	4.24%	-1.81%
CCc1nccn1C1CCCN(C(=O)c2cn3c(C)cccc3n2)C1 (stereo unspecified)	-4.04%	4.17%
CC(C)CS(=O)(=O)CC(=O)N(C)Cc1ccc(OC(F)F)cc1	-0.457%	4.95%
c1ncn(Cc2cnc3n2CCN(Cc2ccsc2)CC3)n1	-1.22%	-2.1%
CC(C)CCN1CCN(Cc2nc(C3CC3)no2)CC1	0.0141%	-32%
CN(C)CC1CN(C(=O)NCc2ccccc2)Cc2nccn2C1 (stereo unspecified)	-0.114%	-2.62%
CN(Cc1ccccc1)CC(O)Cn1cnc2c(cnn2C)c1=O (stereo unspecified)	-0.522%	-8.29%
O=C1NCC2(CCCN(Cc3ccccc3F)C2)Oc2ccccc21 (stereo unspecified)	-5.17%	-17.2%
Cc1cc(CN2CCN(C(=O)NC(C)c3cccnc3)CC2)on1 (stereo unspecified)	-1.43%	24.6%
CC(NC(=O)CNCCn1cccn1)c1ccc2c(c1)CCCC2 (stereo unspecified)	-4.86%	-9.4%
O=C(CSc1ccncc1)N1C[C@H]2CC[C@@H]1CN(Cc1cccnc1)C2	2.67%	-11.3%
O=C(C1=CCCC1)N1CCO[C@H]2[C@@H](Oc3ccccn3)CC[C@@H]21	0.28%	-1.55%
COc1cc(C(=O)NS(=O)(=O)c2cccc(C#N)c2)cc(Cl)c1OC	0.845%	3.59%
CCOc1ncccc1NC(=O)N1CCCCCC1	7.43%	-2.38%
Cc1cnn(CC2CCCN2Cc2nccn2C)c1 (stereo unspecified)	5.22%	7.58%
COCC(O)CN(C)C(=O)NC1CCN(Cc2ccccn2)CC1 (stereo unspecified)	-3.52%	-36.8%
Cc1cc(N2CCC(c3nnc(CN(C)C)n3C3CC3)CC2)ccn1	5.21%	-33.5%
Cc1[nH]nc2ncc(C(=O)N3CCN(CC(C)C)CC3)cc12	-2.36%	33.6%
COc1ccc(CN2C[C@@H]3CCCO[C@@H]3[C@H](NS(C)(=O)=O)C2)cc1	5.42%	-24%
O=C1OC2(CCN(C3CCCOC3)CC2)CN1CCc1ccccc1 (stereo unspecified)	1.52%	-27.2%

SMILES	Percent Effect [1]	Percent Effect [2]
CC(=O)N(Cc1ncc(C)o1)C1CCN(Cc2cccc(C#N)c2)C1 (stereo unspecified)	0.127%	9.86%
COCC(O)CNC(=O)c1coc(COc2ccc3sc(C)nc3c2)n1 (stereo unspecified)	5.55%	-20%
O=C(NCCNc1ncccn1)C1CCN(CC(F)(F)F)CC1	2.17%	21.6%
Cc1noc([C@H]2CC[C@@H]3[C@@H](CCN3S(C)(=O)=O)O2)n1	2.38%	-3.33%
Cc1ncc(-c2ccnc(N3CCCCCC3)n2)c(-c2cccnc2)n1	7.25%	-25.4%
CC(C)c1cc(NC(=O)c2ccc(NC3CC3)nc2)[nH]n1	-1.67%	-52%
Cc1cc(=O)n(CC(=O)NCC2CCCO2)c(-c2cccc(Cl)c2)n1 (stereo unspecified)	8.05%	-13.2%
Cc1nc(CNC(=O)NCC(O)c2cccc(Cl)c2)cs1 (stereo unspecified)	1.01%	-16.9%
CS(=O)(=O)NCC1CCCN(C(=O)c2cc3ccccc3o2)C1 (stereo unspecified)	3.19%	-22%
Cc1csc(C2CCCN(C(=O)c3cnc[nH]3)C2)n1 (stereo unspecified)	5.76%	16.6%
Cc1nn(C)cc1CN1CCC(C2Nc3ccccc3S(=O)(=O)N2)CC1 (stereo unspecified)	-0.223%	14.6%
O=C(CCN1CCCC1c1cccs1)N1CCc2sccc2C1 (stereo unspecified)	-0.954%	1.91%
CCCN1CCN(C(=O)C(C)n2cc(Br)cn2)CC1 (stereo unspecified)	5.74%	-31.6%
Cc1cnc(N2CCC3(CCN(CC4CC4)C3=O)CC2)nc1	-3.05%	-8.57%
COc1ccnc(N2CCN(CC(=O)N3CCOCC3)CC2)n1	-1.91%	26.3%
O=C(CCCc1ncc(-c2ccccc2)o1)N1CCN(CCO)CC1	-1.6%	-44.5%
CC(OCC1CC1)C(=O)N1CCCN(c2ncccc2C#N)CC1 (stereo unspecified)	2.42%	27.5%
NC(=O)C1CN(C(=O)Nc2cc(Cl)cc(Cl)c2)CCO1 (stereo unspecified)	1.82%	8.74%
CSCc1cccc(S(=O)(=O)N2CCC(C)CC2)c1	-1.92%	4.74%
O=C(c1coc(COc2cccc(F)c2)n1)N1CC[C@H](O)[C@@H](O)C1	2.06%	11.7%
Cc1cc(N2CCCN(C(=O)Cc3ccc(O)c(Cl)c3)CC2)ccn1	1.92%	-29.5%
CCN1CCC2(CCC(=O)N2Cc2cccc(C)n2)CC1	-3.94%	1.16%
O=C1COC2(CCN(CC3CC3)CC2)CN1c1ccccc1	-0.547%	5.01%
Cc1ccc2c(c1)c(CNC(=O)C1CC(=O)N(C3CCCC3)C1)nn2C (stereo unspecified)	4.05%	-18%
CC(C(=O)NCCOc1ccc2c(c1)OCO2)n1cncn1 (stereo unspecified)	-7.68%	-4.93%
CCc1cc(=O)[nH]c2nnc(SCC(=O)OC)n12	-8.74%	-6.54%

SMILES	Percent Effect [1]	Percent Effect [2]
CC1COCCN1Cc1nc(-c2cccs2)no1 (stereo unspecified)	14.7%	20.8%
N#Cc1c(F)cccc1N1CCN(S(=O)(=O)c2cccs2)CC1	4.83%	-12.3%
CCSc1ccc(C(=O)Nc2c(C)nn(C(C)C)c2C)cn1	-2.39%	-37.7%
Cc1ncc(C)c(N2CCCC(CO)(Cc3cccc(Cl)c3)C2)n1 (stereo unspecified)	2.71%	-21.4%
CN(C)C(=O)CN1CCC2(CCCN(Cc3cccn3C)C2)C1=O (stereo unspecified)	2.49%	-13.9%
c1ccc(-c2noc3c2CN(CC2CC2)CC3)cc1	4.77%	-9.68%
CC(=O)NCCc1ccc(C(=O)N2CCCC2c2cnn(C)c2)cc1 (stereo unspecified)	3.04%	21.3%
CC(C)(C)C(=O)N1C[C@H](c2ccsc2)[C@H]2CN(Cc3cccs3)CC[C@H]21	-0.28%	-20.2%
COc1cccc2c1ccn2CC(=O)N[C@@H](CCSC)C(=O)O	6.16%	-11.2%
CC(C)c1ccsc1C(=O)N1CCCN(Cc2cscn2)CC1	6.6%	14.7%
CC(C)N(C)Cc1cnc2n1CCN(C(=O)NC1CCCC1)C2	-1.4%	-28.1%
CC(=O)N1CCN(Cc2csc(-c3cnn(C)c3)n2)CC1	-1.03%	-1.47%
CNC(=O)[C@H]1C[C@@H]2CN(C(=O)c3ccco3)C[C@@H]2N1S(C)(=O)=O	-2.01%	-24.9%
Cc1nc(C)n(CC2CCCN(CCc3ccncc3)C2)n1 (stereo unspecified)	0.891%	-14.2%
O=C(CCc1ccccc1)Nc1ncccc1OC(F)F	-3.26%	-5.61%
O=C(NS(=O)(=O)c1cc(Cl)sc1Cl)c1cccc2c1OCCO2	1.84%	-6.84%
CC(=O)Nc1nc(C2CCN(C(=O)c3cccnc3)CC2)cs1	-8.57%	-3.89%
Cc1cc(CN(C)C(=O)NCc2cccc(N3CCCC3=O)c2)no1	-2.4%	-15%
O=S(=O)(CCN1CCOC(Cn2cccn2)C1)C(F)(F)F (stereo unspecified)	8.08%	191%
Cn1nc2c(cc1=O)CN(Cc1nc(-c3cccs3)no1)CC2	1.81%	3.81%
COCCN1CCC(CNC(=O)C2(c3cccc(C)c3)CC2)CC1	5.2%	-5.28%
Cn1ncc(C(=O)N2CCCC(n3cccn3)C2)c1C1CC1 (stereo unspecified)	3.87%	-7.05%
CC(C)c1nccn1C1CCCN(C(=O)c2cccc3c2OCO3)C1 (stereo unspecified)	0.582%	-1.21%
CCn1nccc1CNC(=O)C1CC1	11%	-39.4%
COc1ccc(C(=O)N2Cc3c(Cn4ccnc4)nn(C)c3C2)cc1	-10.7%	-6.82%
Cn1nnc2cc(C(=O)N3CCCC3Cc3ccccc3)ccc21 (stereo unspecified)	2.04%	-54.6%

SMILES	Percent Effect [1]	Percent Effect [2]
O=C(Cc1cccc(F)c1)NCCNCc1ccco1	0.577%	3.74%
Cc1ccccc1CS(=O)(=O)CC(=O)NC1CCCCNC1=O (stereo unspecified)	-3.58%	-14.7%
NC(=O)C1CCCN(Cc2c(-c3ccco3)[nH]c3ncccc23)C1 (stereo unspecified)	10.6%	3.34%
Cc1ccc(CN(C)C(=O)CN2CC(n3cccn3)C2)o1	1.26%	-26.8%
O=C(Cc1cccnc1)N1CCC(OCc2ccccc2)CC1	-3.5%	7.67%
Fc1cc(CNCc2ccc3c(c2)CCO3)ccc1N1CCOCC1	-1.01%	-16.1%
O=C(N1CCOCC1)N1CCc2ncnc(NC3CC3)c2CC1	6.32%	-39.4%
Cc1ccccc1N1CCN(C(=O)c2ccc[nH]2)C(C)C1 (stereo unspecified)	-2.33%	24.5%
COc1cc(C)c(C(C)NC(=O)Nc2nnc(C)s2)cc1OC (stereo unspecified)	-7.26%	9.98%
O=C(C1=CCCC1)N1C[C@H](Oc2cccnc2)[C@H]2OCCC[C@H]21	-2.63%	-10.5%
O=C(NCCN1CCC(c2cccs2)CC1)c1ccccc1C(F)(F)F	-10.3%	-49.7%
CC(=O)c1sc(Nc2ccc(Cl)cn2)nc1C	6.71%	-4.07%
Cn1ccnc1CN1CCN(CC(=O)NCC(F)(F)F)CC1	1.97%	18.6%
CCC(=O)NCCc1cc(N2CCN(C(C)=O)CC2)nc(C2CC2)n1	-0.432%	-2.36%
CS(=O)(=O)NC[C@]12COC[C@H]1CN(CC1CCCC1)C2	0.107%	6.37%
CSCCC(=O)N1CCCC1c1ccsc1 (stereo unspecified)	2.62%	4.03%
O=C(Cc1ccc(F)cc1)N1CCn2cc(Cn3cccn3)nc2C1	5%	5.65%
CN(Cc1ccccc1)CC(O)Cn1cnc2ccsc2c1=O (stereo unspecified)	-1.75%	-2.3%
CC(=O)N1CCCC(c2cnc(-c3c(C)nn(C)c3C)cn2)C1 (stereo unspecified)	-3.49%	-14.1%
CN(Cc1ccccn1)C(=O)[C@]12COC[C@H]1CN(Cc1cnn(C)c1)C2	-0.844%	-6.88%
O=C1[C@H]2CN(Cc3nccs3)C[C@H]2CN1c1ccsc1	5%	1.38%
O=C(c1ccc(C(F)(F)F)nc1)N1CCCC(n2cncn2)C1 (stereo unspecified)	-4.88%	-8.71%
c1ncn(CC2CCCCN2Cc2noc(C3CC3)n2)n1 (stereo unspecified)	3.28%	26%
CN(CCOc1cccc(CNC(=O)C2CC2)c1)C1CCOCC1	-1.13%	-0.044%
Cc1cc(CNCc2c(C)nn(C)c2N2CCOCC2)no1	-2.57%	16.5%
